Measured values from PubChem BioAssay (Tox21).
Where “and” joins values, the source holds several entries; their conditions need not be identical. Equal values may be shown once. Inconclusive results are not listed. More than one record can exist for a structure, and the calls need not agree. Calls of active or inactive are those of the source. Unless noted, calls come from the whole dose curve; as a rule, active = well fitted curve in the direction sought with a large enough effect in the repeat runs; inconclusive = weak or mixed curves; inactive = no such curve, though single readings can be large; an effect the other way counts as inactive or inconclusive.

What was measured:
[1] = qHTS assay to identify small molecule antagonists of the estrogen related receptor (ERR) signaling pathway from Tox21 library - cell viability counter screen (AID 1224834); note: nearly all actives have a fitted effect of over 30% in size; note: potency is the fitted concentration of half-maximal effect
Outline: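 Compounds in DMSO were pinned onto ERR cells that had been incubated for 6 h, and the plates were held at 37 C for 17.5 h. CellTiter-Fluor reagent was then added and fluorescence was measured after 30 min.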

[2] = biological target: Luciferin 4-monooxygenase (Photinus pyralis) (UniProt P08659); experiment: qHTS assay to identify small molecule inhibitors of firefly luciferase (AID 1224835); note: nearly all actives have a fitted effect of over 25% in size; note: potency is the fitted concentration of half-maximal effect
Outline: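 Biochemical qHTS: compounds run as interplate titrations against purified firefly enzyme, with D-luciferin and ATP each at its KM concentration. Light output recorded by CCD imaging.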

[3] = qHTS assay to identify small molecule antagonists of the constitutive androstane receptor (CAR) signaling pathway - cell viability counter screen (AID 1224837); note: nearly all actives have a fitted effect of over 45% in size; note: potency is the fitted concentration of half-maximal effect
Outline: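 Cells are seeded, rested 4 hr at 37 C/5% CO2, dosed with compound (15-point series) and 50 nM CITCO, incubated a further 23 hr, and then CellTiter-Fluor reagent is added before fluorescence is read. The line is HepG2 with stable hCAR and CYP2B6-2.2kb.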

[4] = qHTS assay to identify small molecule antagonists of the estrogen related receptor signaling pathway with the pleiotropic PPARgamma coactivator (PGC) from Tox21 10K library - cell viability counter screen (AID 1224840; active = well fitted cell-killing curve with a large enough effect in the repeat runs, not every such curve was filed as active; note: nearly all actives have a fitted effect of over 40% in size; note: potency is the fitted concentration of half-maximal effect)
Outline: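 Cell viability is measured by CellTiter-Fluor fluorescence in PGC/ERR cells that receive compounds after a 6-hour attachment period and are then incubated 17.5 hours at 37 C.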

[5] = qHTS assay to identify small molecule agonists of the hypoxia (HIF-1) signaling pathway - cell viability counter screen (AID 1224844; calls by dose curve; note: nearly all actives have a fitted effect of over 50% in size; note: potency is the fitted concentration of half-maximal effect)
Outline: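 Viability counter screen: HRE-bla ME-180 cells plated 5 hrs before compound addition, treated 17 hrs at 37C and 5% CO2, then CellTiter-Glo added after the FRET reporter read; luminescence after 30 min.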

[6] = qHTS assay to identify small molecule agonists of H2AX (AID 1224845; active = well fitted activation curve with a large enough effect in the signal ratio in the repeat runs, not every such curve was filed as active; the % refers to the signal ratio; note: potency is the fitted concentration of half-maximal effect)
Outline: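 Wild-type CHO-K1 cells, plated overnight, exposed 3hr at 37C to 15 concentrations (0.76% DMSO final). Lysed, then HTRF anti-pH2AX (S139) cryptate and anti-H2AX-d2 antibodies, 24 hr room temperature; 665/620 nm emission read.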

[7] = qHTS assay to identify small molecule agonists of the hypoxia (HIF-1) signaling pathway (AID 1224846; active = well fitted activation curve with a large enough effect in the signal ratio in the repeat runs, not every such curve was filed as active; the % refers to the signal ratio; note: % is set by controls: 0 for no effect and ±100 for the full control effect)
Outline: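 Agonist mode reporter screen. ME-180 cells stably expressing bla under HRE control received test compounds in DMSO for 17 hrs (37C, 5% CO2), and beta-lactamase activity was then detected with the CCF4-AM FRET substrate.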

[8] = qHTS assay to identify small molecule agonists of H2AX - cell viability counter screen (AID 1224847; calls by dose curve; note: nearly all actives have a fitted effect of over 30% in size; note: potency is the fitted concentration of half-maximal effect)
Outline: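 After overnight plating of 1000 CHO-K1 cells per well, a 15-concentration compound series was applied for 3 hr at 37C. Luminescence from CellTiter-Glo, read following 30 min at room temperature, reflected cell viability.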

[9] = A CellTox Green Cytotoxicity Assay to monitor cytotoxicity in HEK293 cells - 0 hour (AID 1224869); note: % is set by controls: 0 for no effect and ±100 for the full control effect; nearly all actives have a fitted effect of over 50% in size
Outline: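 Dead-cell fluorescence measured kinetically: asymmetric cyanine dye, HEK293, 600 cells/well, 5 h settle, 23 nL cpd/DMSO, 37 C, reads 0–40 h every 8 h.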

[10] = qHTS RealTime-Glo MT Cell Viability Assay in HepG2 cells - 40 hour (AID 1224870); note: nearly all actives have a fitted effect of over 50% in size; note: potency is the fitted concentration of half-maximal effect
Outline: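 HepG2 cells (600/well) mixed with RealTime-Glo MT reagent, settled 5 h at 37 C/5% CO2 before compound addition. Nonlytic NanoLuc luminescence from viable-cell prosubstrate reduction read repeatedly during 40 h treatment at 37 C.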

[11] = biological target: Nuclear receptor subfamily 1 group I member 3 (Homo sapiens) (UniProt Q14994); experiment: qHTS assay to identify small molecule antagonists of the constitutive androstane receptor (CAR) signaling pathway (AID 1224838);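 note: HepG2 cells stably expressing hCAR with CYP2B6 luciferase reporter stimulated by CITCO; nearly all actives have a fitted effect of over 40% in size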; note: potency is the fitted concentration of half-maximal effect
Outline: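 Luminescence from a CYP2B6-2.2kb promoter reporter in hCAR-expressing HepG2 cells reflects CAR signaling. Cells received compounds at 15 concentrations and 50 nM CITCO (final), then incubated 24 h at 37 C/5% CO2.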

[12] = biological target: Thyrotropin receptor (Homo sapiens) (UniProt P16473); experiment: qHTS assay to identify small molecule agonists of the thyroid stimulating hormone receptor (TSHR) signaling pathway (AID 1224843; calls by dose curve; note: % is set by controls: 0 for no effect and ±100 for the full control effect; nearly all actives have a fitted effect of over 45% in size)
Outline: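 HEK293/TSHR, 800 cells/well; cpd 30 min RT; add cAMP-d2 + anti-cAMP-cryptate, 1 h RT; fluorescence read on plate reader. 15-pt titration, n=3.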

[13] = biological target: Nuclear receptor subfamily 1 group I member 3 (Homo sapiens) (UniProt Q14994); experiment: qHTS assay to identify small molecule agonists of the constitutive androstane receptor (CAR) signaling pathway (AID 1224839); note: nearly all actives have a fitted effect of over 15% in size; note: potency is the fitted concentration of half-maximal effect;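 for activation: HepG2 cells stably carrying human CAR and a CYP2B6 luciferase reporter; % is set by controls: 0 for no effect and ±100 for the full control effect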
Outline: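 Using human hepatoma HepG2 cells engineered with hCAR and a CYP2B6-2.2kb reporter, 15-concentration compound series were incubated 24 h alongside PK11195 at 0.75 uM final, with luminescence quantified afterwards.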

[14] = qHTS assay to identify small molecule antagonists of the estrogen related receptor signaling pathway with the pleiotropic PPARgamma coactivator (PGC) from Tox21 10K library (AID 1224841; call rule not given here; note: % is set by controls: 0 for no effect and ±100 for the full control effect; actives are mostly falling curves and most rising ones were filed inactive; nearly all actives have a fitted effect of over 50% in size)
Outline: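 Cells stably carrying the PGC/ERR reporter, seeded at 2,000 per well, received pin-transferred compounds 6 h post-plating. Exposure lasted 18 h at 37 C. Signal: One-Glo luminescence.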

[15] = qHTS assay to identify small molecule agonists of the estrogen related receptor signaling pathway with the pleiotropic PPARgamma coactivator (PGC) from Tox21 10K library (AID 1224842); note: nearly all actives have a fitted effect of over 15% in size; note: potency is the fitted concentration of half-maximal effect; for activation: % is set by controls: 0 for no effect and ±100 for the full control effect
Outline: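 PGC/ERR reporter cell line, 2,000 cells per well, incubated 6 h at 37 C before 23 nL compound in DMSO was added. After 18 h at 37 C, One-Glo luminescence read following 30 min at room temperature.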

[16] = qHTS assay to identify small molecule antagonists of the estrogen related receptor (ERR) signaling pathway from Tox21 library (AID 1224848)
Outline: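 Compounds dissolved in DMSO are pin-transferred onto ERR reporter cells (2,000 per well) that have settled for 6 h at 37 C. Plates then incubate 18 h at 37 C before ONE-Glo luciferase reagent and a luminescence read 30 min later.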

[17] = qHTS assay to identify small molecule agonists of the estrogen related receptor (ERR) signaling pathway from Tox21 library (AID 1224849; calls by dose curve; note: % is set by controls: 0 for no effect and ±100 for the full control effect; nearly all actives have a fitted effect of over 15% in size); details: ERR reporter cell line, ONE-Glo luciferase, 18 h
Outline: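 Quantitative HTS in agonist format: NTP ERR cell line, compounds transferred in DMSO after 6 h plating, 18 h incubation at 37 C, ONE-Glo luminescence endpoint.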

[18] = qHTS RealTime-Glo MT Cell Viability Assay in HepG2 cells - 24 hour (AID 1224867)
Outline: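 HepG2 cells (600/well) were dispensed with RealTime-Glo reagents, incubated 5 h at 37 °C, then treated with compounds in DMSO for up to 40 h. Nonlytic NanoLuc luminescence reflecting viable cells was read at each stated time point.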

[19] = qHTS RealTime-Glo MT Cell Viability Assay in HEK293 cells - 32 hour (AID 1224868); note: nearly all actives have a fitted effect of over 50% in size; note: potency is the fitted concentration of half-maximal effect
Outline: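 HEK293 cells seeded with NanoLuc/prosubstrate reagent, rested 5 h at 37 C, then dosed and kept at 37 C up to 40 h. Nonlytic real-time luminescence from viable cells read at 0, 8, 16, 24, 32 and 40 h.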

[20] = qHTS assay to identify small molecule agonists of the constitutive androstane receptor (CAR) signaling pathway - cell viability counter screen (AID 1224836); note: nearly all actives have a fitted effect of over 45% in size; note: potency is the fitted concentration of half-maximal effect
Outline: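 Multiplexed viability check: HepG2-CYP2B6-hCAR cells, 15-point compound dosing, 0.75 uM PK11195 final, 23 h at 37 C, CellTiter-Fluor fluorescence.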

Nuclear receptor subfamily 1 group I member 3 (Homo sapiens), sequence (Q14994 whole entry, looked up): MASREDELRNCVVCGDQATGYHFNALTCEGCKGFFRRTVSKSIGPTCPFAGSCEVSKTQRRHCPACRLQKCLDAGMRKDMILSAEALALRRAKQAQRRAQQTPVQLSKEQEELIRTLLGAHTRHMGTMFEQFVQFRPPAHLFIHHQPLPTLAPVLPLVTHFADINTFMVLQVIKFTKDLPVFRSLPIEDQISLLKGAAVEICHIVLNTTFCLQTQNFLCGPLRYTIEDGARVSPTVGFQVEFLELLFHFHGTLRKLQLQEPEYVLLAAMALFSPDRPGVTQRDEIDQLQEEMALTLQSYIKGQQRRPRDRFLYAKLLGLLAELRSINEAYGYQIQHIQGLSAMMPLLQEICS
Luciferin 4-monooxygenase (Photinus pyralis), sequence (P08659 whole entry, looked up): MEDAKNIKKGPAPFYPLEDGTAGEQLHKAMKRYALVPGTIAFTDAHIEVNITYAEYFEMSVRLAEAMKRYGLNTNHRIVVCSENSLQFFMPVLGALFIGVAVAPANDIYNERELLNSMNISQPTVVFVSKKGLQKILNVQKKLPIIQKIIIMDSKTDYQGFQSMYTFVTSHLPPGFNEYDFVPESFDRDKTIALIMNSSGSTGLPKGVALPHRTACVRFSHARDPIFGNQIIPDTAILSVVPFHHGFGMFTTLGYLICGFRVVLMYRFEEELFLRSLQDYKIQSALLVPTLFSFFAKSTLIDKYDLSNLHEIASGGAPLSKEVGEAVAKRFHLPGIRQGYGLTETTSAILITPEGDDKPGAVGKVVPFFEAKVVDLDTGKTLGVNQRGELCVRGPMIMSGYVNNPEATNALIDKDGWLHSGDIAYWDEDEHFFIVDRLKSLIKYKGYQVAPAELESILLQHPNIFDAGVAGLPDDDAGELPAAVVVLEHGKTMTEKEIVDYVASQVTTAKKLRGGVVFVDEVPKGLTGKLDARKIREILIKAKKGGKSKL
Thyrotropin receptor (Homo sapiens), sequence (P16473 whole entry, looked up): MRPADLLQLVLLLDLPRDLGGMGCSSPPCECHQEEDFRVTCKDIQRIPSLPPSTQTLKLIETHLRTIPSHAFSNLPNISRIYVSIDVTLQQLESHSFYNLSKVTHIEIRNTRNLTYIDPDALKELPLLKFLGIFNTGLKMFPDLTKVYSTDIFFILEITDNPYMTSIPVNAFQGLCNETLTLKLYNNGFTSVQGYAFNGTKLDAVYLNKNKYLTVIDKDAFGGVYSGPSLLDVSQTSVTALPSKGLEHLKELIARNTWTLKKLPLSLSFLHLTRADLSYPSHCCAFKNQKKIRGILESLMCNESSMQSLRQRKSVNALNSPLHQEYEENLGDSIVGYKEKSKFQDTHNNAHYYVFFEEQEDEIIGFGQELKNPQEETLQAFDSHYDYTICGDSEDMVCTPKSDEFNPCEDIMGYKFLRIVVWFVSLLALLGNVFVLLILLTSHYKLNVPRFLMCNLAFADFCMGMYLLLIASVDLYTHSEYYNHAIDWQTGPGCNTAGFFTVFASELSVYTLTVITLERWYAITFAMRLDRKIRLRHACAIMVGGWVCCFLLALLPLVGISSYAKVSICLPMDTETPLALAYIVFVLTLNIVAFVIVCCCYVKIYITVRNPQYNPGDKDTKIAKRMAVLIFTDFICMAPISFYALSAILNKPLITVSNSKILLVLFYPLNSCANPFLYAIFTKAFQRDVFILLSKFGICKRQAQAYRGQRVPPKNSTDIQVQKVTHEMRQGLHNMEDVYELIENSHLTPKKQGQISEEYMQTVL

C=C(C)C(=O)O
inactive: Potency [1] | Potency [2] | Potency [3] | Potency [4] | Potency [5] | Potency [6] | Potency [7] | Potency [8] | Potency [9] | Potency [10]

CNCCC(Oc1ccc(C(F)(F)F)cc1)c1ccccc1 (stereo not drawn)
active: Potency [1] 60.3 µM | Potency [11] 29.8 µM | Potency [4] 67.7 µM and 29.8 µM | Potency [8] 112 µM and 49.2 µM
inactive: Potency [12] | Potency [9]

CCCOC(=O)c1cc(O)c(O)c(O)c1
inactive and 19.3 µM (active): Potency [13]
active: Potency [1] 54.2 µM and 61.1 µM | Potency [15] 4.31 µM | Potency [16] 48.3 µM and 54.5 µM
inactive: Potency [3] | Potency [11] | Potency [14] | Potency [12] | Potency [5] | Potency [7] | Potency [8] | activity change, positive = activation ([17]; at 92.4 µM (top of the series)) -50.8% and -46.2% | Potency [18] | Potency [9] | Potency [10]

Nc1ccc2cc3ccccc3cc2c1
active: Potency [2] 20.4 µM and 17.8 µM | Potency [13] 27.8 µM and 48.6 µM
inactive: Potency [1] | Potency [11] | Potency [4] | Potency [12] | Potency [5] | Potency [6] | Potency [8] | Potency [18] | Potency [19] | Potency [9] | Potency [10]

CCCCCCCCCCCCc1ccccc1O
inactive and 48.6 µM (active): Potency [4]
inactive: Potency [2] | Potency [9]
active: Potency [1] 43.3 µM | Potency [11] 30.6 µM | Potency [13] 4.79 µM and 4.33 µM | Potency [5] 19.5 µM | Potency [6] 55.9 µM and 40.1 µM | Potency [8] 55.9 µM and 40.1 µM
inactive and 49 µM (active): Potency [10]

O=C(OCc1ccccc1)c1ccc(O)cc1
inactive: Potency [1] | Potency [3] | Potency [11] | Potency [13] | Potency [4] | Potency [12] | Potency [5] | Potency [6] | Potency [7] | Potency [18] | Potency [9] | Potency [10]
active: Potency [2] 31.7 µM and 15.5 µM

COc1ccc(CCN2CCC(Nc3nc4ccccc4n3Cc3ccc(F)cc3)CC2)cc1
active: Potency [1] 22.2 µM and 26.6 µM | Potency [20] 17.6 µM and 29.8 µM | Potency [3] 17.6 µM and 29.8 µM | Potency [11] 17.6 µM and 26.6 µM | Potency [4] 19.8 µM and 29.8 µM | Potency [5] 12.6 µM | Potency [16] 12.5 µM and 26.6 µM | Potency [19] 6.3 µM and 15.1 µM | Potency [10] 15.8 µM and 10.7 µM
inactive: Potency [13] | Potency [15] | Potency [12] | activity change, positive = activation ([17]; at 42.5 µM (top of the series)) -69.8% | activity change, positive = activation ([17]; at 92.4 µM (top of the series)) -76.4% | Potency [9]

CC(C)(C)NC(=O)[C@@H]1CN(Cc2cccnc2)CCN1C[C@@H](O)C[C@@H](Cc1ccccc1)C(=O)N[C@H]1c2ccccc2C[C@H]1O
inactive: Potency [1] | Potency [20] | Potency [3] | Potency [4] | Potency [5] | Potency [6] | Potency [7] | Potency [18] | Potency [19] | Potency [9] | Potency [10]
